Drawing on ChEMBL document CHEMBL3433997, “St. Jude Leishmania screening dataset” (2016), this text covers inhibition for 40 compounds.

The test addresses Glucose transporter (Leishmania mexicana) (UniProt O61059). Put plainly: ST_JUDE_LEISH: Cytotoxicity at 2uM final concentration against transgenic Leishmania Mexicana promastigotes LmGT2 that are glucose transport deficient and complemented with the L. Mexicana glucose transporter 2. Activity is measured by DNA content using SYBR green in vitro. The class given is functional.
`O=C(Nc1cccc(-c2cccc(-c3nc4cc(F)ccc4[nH]3)c2)c1)Nc1ccc2c(c1)OCO2`: the inhibition was -1.13%. Consider `CN(C)CCNc1cc(-c2cccnc2)nc(-c2ccncc2)n1`, for which the inhibition is -1.09%.

In the case of `CC(C)CNCc1cccc(-c2ccc(CNc3ccc4ncccc4c3)cc2)c1`, the inhibition is -0.62%.

For the compound `Cc1c(C(C)(C)C)ccc2nc(N)nc(N)c12`, the inhibition was 56.6%. As for `Nc1nc(N)c2c(Cl)c(N3CCOCC3)ccc2n1`, the figure is 34.6%. As for `c1ccc(CN2CCN(CCNc3c4ccccc4nc4ccccc34)CC2)cc1`, the figure is 12.9%; as for `CCSc1ccccc1CON1C(=N)N=C(N)NC1(C)C`, 18.7%; as for `CCCCC(=O)Nc1nc2ccc([N+](=O)[O-])cc2s1`, -0.58%. As for `CC(C)(C)c1ccc(S(=O)(=O)Nc2ccccc2Cn2nc(N3CCNCC3)ccc2=O)cc1`, the figure is 8.79%; as for `COCCN1CCC(C(=O)NCC(C)(C)c2nc(-c3ccc(Br)c(O)c3)c(-c3ccncc3)[nH]2)CC1`, 7.22%; as for `COc1ccc(C2CCN(CCCCNC(=O)c3ccc(NC(=O)c4ccc(Cl)cc4)cc3)CC2)c(C)c1`, -2.18%.

On to `Cc1cnc(C(=O)Nc2cccc(-c3cccc(-c4nc5cc(F)ccc5[nH]4)c3)c2)cn1`, for which the inhibition was 5.18%. As for `COc1cccc(C2CCN(CCN3CCC(NC(=O)c4ccc(-c5ccc(C(F)(F)F)cc5)cc4)CC3)CC2)c1`, the figure is 6.6%. For `O=C(/C=C/c1ccc(Cl)c(Cl)c1)NCCCCCN1CCC(C(=O)Nc2ccc3c(c2)OCO3)CC1`, the inhibition was determined as 5.17%. As to `COc1cc(Cc2cnc(N)nc2N)ccc1OCC(=O)Nc1ccc(C)cc1`, the inhibition came to 8.92%.

Turning to `COc1ccc2c(NN=Cc3cccnc3)ccnc2c1`, the inhibition is -0.33%. For the compound `CN1CCN(c2ccnc3ccc(NC(=O)Nc4ccc5ccccc5c4)cc23)CC1`, the inhibition was 2.8%. As for `NC(=O)c1sc(-n2cnc3ccccc32)cc1OCc1ccccc1[N+](=O)[O-]`, the figure is 6.48%. As for `Cc1noc(C)c1-c1ccc(C(=C2CCCCCC2)c2ccc(O)cc2)cc1`, the figure is 4.06%; as for `COc1cc(OC)cc(C(=O)Nc2nc(-c3ccccn3)cs2)c1`, 7.57%.

On to `CC(C)NCc1ccc(-c2cccc(CN3CCC(c4ccccc4)CC3)c2)c(C(=O)NCC2CCCCC2)c1`, for which the inhibition stood at 8.2%.

For `Cc1cccc2nc(-c3ccc(-c4cccc(NC(=O)CN5CCN(C)CC5)c4)s3)[nH]c12`, the inhibition amounted to 2.66%.

Turning to `CCC/C=C/c1c(CNCCCNc2cc(=O)c3ccccc3[nH]2)sc(CC)c1Br`, the inhibition was 0.32%. Consider `O=C(NC1CCN(Cc2ccccc2)CC1)c1cc(-c2cccnc2)nc2ccc(Cl)cc12`, for which the inhibition was determined as 8.35%. On to `O=C(Nc1cccc(C(F)(F)F)c1)Nc1ccc(F)c([N+](=O)[O-])c1`, for which the inhibition was -0.74%.

With `C(=N\Nc1nccc2sc(-c3ccccc3)cc12)/c1cccnc1`, the inhibition was found to be 3.16%. As for `Cn1cc(CN2CCCC(COC(c3ccc(F)cc3)c3ccc(F)cc3)C2)cn1` (stereo not given), the inhibition turned out to be 1.84%. As for `COc1ccc2nc3cc(Cl)ccc3c(Nc3ccc(C(=O)O)cc3)c2c1`, the figure is 0.06%; as for `CN(CCC(CCN1CCC(c2c[nH]c3ccccc23)CC1)c1ccccc1)C(=O)Nc1ccc(Cl)c(Cl)c1` (stereo not given), 0.72%; as for `COc1cc(N(Cc2ccccc2C)S(=O)(=O)Cc2ccccc2[N+](=O)[O-])c(OC)cc1Cl`, 3.39%.

Consider `c1ccc(-n2cncn2)cc1`, for which the inhibition was 4.67%. With `CC(CNC(=O)c1cc2c(Cl)cc(Cl)cc2[nH]1)CNc1cc(=O)c2ccccc2[nH]1` (stereo not given), the inhibition was determined as 2.08%. On to `O=C(NCc1ccccc1)Nc1ccc(-c2cccc(-c3nc4cc(C(F)(F)F)ccc4[nH]3)c2)cc1`, for which the inhibition was -1.23%. As for `CC1CCCN(S(=O)(=O)c2ccc(NC(=O)c3cc(-c4ccccc4O)n[nH]3)cc2)C1` (stereo not given), the figure is 0.62%. For `O=S(=O)(NCCN1CCCC1)c1ccc(-c2ccc(CNCc3ccccc3)cc2)cc1F`, the inhibition came to 0.32%. As for `COc1ccc2nccc([C@@H](O)CN3CCC(NCC(O)Cc4ccccc4)CC3)c2c1` (stereo not given in full), the inhibition was 1.51%.

As to `CC(NC(=O)c1ccc(O)c(-c2ccc(Cl)c(Cl)c2)c1)C(=O)NCCN1CCCC1` (stereo not given), the inhibition was 4.25%. As for `C#CCNC(=O)c1ccc(-c2ccnc(Nc3cccc(CCCN4CCOCC4)c3)n2)s1`, the figure is 27.2%. As to `Cc1nc(N)nc(N)c1-c1ccc(Cl)c(Cl)c1`, the inhibition amounted to 5.34%.

In the case of `Clc1ccc(C2CCN(CCCOc3ccc4c(c3)CCNCC4)CC2)cc1`, the inhibition turned out to be 75.7%.
